We go through 14 compounds from PubChem BioAssay (NCI).

Several values for one entry are separate records, joined by “and”; a condition that tells them apart may be missing. Equal values may be shown once. This is part of a sample that, as a whole, favours compounds with a hit. Of some 83,000 tested, about 20% had one in any assay.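 Plates (96-well) were seeded with cells, treated with compound at one concentration, and incubated for 48 hours before percent growth was determined.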 Activity calls are given as the source filed them. Rule for the calls: active = growth percent below 10; inactive = the rest.

Among the test systems are NCI-H23 lung; NCI-H226 lung; NCI-H322M lung; HOP-62 NSCLC; NCI-H460 lung; HOP-92 NSCLC; A549/ATCC NSCLC; 786-0 renal; COLO 205 colon; NCI-H522 lung.
Holding throughout (test): NCI-60 one-dose screen, 48 h (100 = growth as untreated, 0 = no growth, -100 = all killed)
Settings in all cases: 10 µM unless noted

With `O=C1OC2(c3ccccc31)c1ccc(O)c(O)c1Oc1c2ccc(O)c1O`, the growth with NCI-H23 lung is 105% (inactive) and 102% (inactive); with NCI-H226 lung, 90.5% (inactive) and 121% (inactive); with NCI-H322M lung, 109% (inactive) and 130% (inactive); in the assay with HOP-62 NSCLC, 114% (inactive) and 101% (inactive); in the assay on NCI-H460 lung it was 114% (inactive) and 109% (inactive); with HOP-92 NSCLC, 61.9% (inactive) and 120% (inactive). The growth in the assay on A549/ATCC NSCLC is 105% (inactive); with 786-0 renal, 109% (inactive) and 117% (inactive); with COLO 205 colon, 115% (inactive) and 117% (inactive).

Take `O=C(Cc1cccc2ccccc12)N/N=C/c1ccc2c(c1)CCC2`: the growth in the assay with NCI-H23 lung was 88.5% (inactive); with NCI-H226 lung it was 97.3% (inactive); with NCI-H322M lung, 84.3% (inactive); in the assay on HOP-62 NSCLC, 67.1% (inactive); in the assay on NCI-H460 lung it was 81.5% (inactive); with HOP-92 NSCLC it was 92.9% (inactive). The growth was 23.5% (inactive) in the assay with NCI-H522 lung, 65.8% (inactive) in the assay with A549/ATCC NSCLC, 88% (inactive) with 786-0 renal and 82% (inactive) in the assay with COLO 205 colon.

With `CC(C)Cc1ccc(C(C)C(=O)NCc2ccc(Cn3c(=O)sn(CCCI)c3=O)cc2)cc1` (configuration not stated), the growth was 92% (inactive) and -78.3% (active) in the assay with NCI-H23 lung; 83.8% (inactive) and 4.03% (active) in the assay on NCI-H226 lung; 98.2% (inactive) and 59.4% (inactive) in the assay on NCI-H322M lung; -56.2% (active) in the assay with HOP-62 NSCLC; 99.6% (inactive) and 3.28% (active) in the assay on NCI-H460 lung; 73.6% (inactive) and -67.5% (active) with HOP-92 NSCLC. Further, the growth in the assay with NCI-H522 lung is 69% (inactive) and -55.6% (active); in the assay on A549/ATCC NSCLC, 95.4% (inactive) and -54.7% (active); with 786-0 renal, 94.3% (inactive) and -88.9% (active); in the assay with COLO 205 colon, -62.4% (active).

Turning to `CNC(=O)c1cccc(-c2ccc3c(N4CCOC[C@@H]4C)nc(N4CCOC[C@@H]4C)nc3n2)c1`, the growth was 18.3% (inactive) and 10.2% (inactive) with NCI-H23 lung; -11.5% (active) and -2.84% (active) with NCI-H226 lung; 6.83% (active) and -14.6% (active) in the assay on NCI-H322M lung; -3.27% (active) and -14.6% (active) in the assay with HOP-62 NSCLC; 11.4% (inactive) and 9.46% (active) with NCI-H460 lung; -25.3% (active) and -21.5% (active) in the assay on HOP-92 NSCLC. In addition, the growth was 10.4% (inactive) and -11.1% (active) with NCI-H522 lung; 4.83% (active) and -7.57% (active) with A549/ATCC NSCLC; 0.967% (active) and -5.74% (active) in the assay on 786-0 renal; 4.53% (active) and -11.4% (active) with COLO 205 colon.

Turning to `NC(=O)C1CC2C=CC1C2` (configuration not stated), the growth with NCI-H23 lung was 92.1% (inactive) and 106% (inactive); in the assay on NCI-H226 lung, 97.7% (inactive) and 98.9% (inactive); with NCI-H322M lung, 104% (inactive) and 107% (inactive); in the assay with HOP-62 NSCLC, 91.2% (inactive) and 98.4% (inactive); in the assay on NCI-H460 lung it was 103% (inactive) and 110% (inactive); with HOP-92 NSCLC it was 101% (inactive) and 94.5% (inactive). The growth in the assay on NCI-H522 lung is 106% (inactive) and 94.2% (inactive); with A549/ATCC NSCLC, 96.2% (inactive) and 100% (inactive); in the assay on 786-0 renal, 98% (inactive) and 116% (inactive); in the assay on COLO 205 colon, 96.8% (inactive) and 120% (inactive).

With `CC(=O)Nc1ccc(O)cc1`, the growth was 99.3% (inactive) and 112% (inactive) and 102% (inactive) in the assay on NCI-H23 lung; 92.9% (inactive) and 106% (inactive) and 112% (inactive) in the assay on NCI-H226 lung; 108% (inactive) and 111% (inactive) and 102% (inactive) in the assay on NCI-H322M lung; 111% (inactive) and 106% (inactive) and 104% (inactive) in the assay on HOP-62 NSCLC; 109% (inactive) and 105% (inactive) and 108% (inactive) in the assay on NCI-H460 lung; 80.3% (inactive) and 120% (inactive) in the assay with HOP-92 NSCLC. Moreover, the growth with A549/ATCC NSCLC was 96.9% (inactive) and 122% (inactive) and 108% (inactive); in the assay with 786-0 renal, 99.5% (inactive) and 106% (inactive) and 103% (inactive); in the assay on COLO 205 colon, 105% (inactive) and 116% (inactive) and 101% (inactive).

`CN1CCN(c2ccc3nc(-c4c(N)c5c(F)cccc5[nH]c4=O)[nH]c3c2)CC1`: the growth in the assay with NCI-H23 lung is 27.9% (inactive) and 34.1% (inactive); with NCI-H226 lung, 54.8% (inactive) and 71.3% (inactive); in the assay on NCI-H322M lung, 52.4% (inactive) and 61.6% (inactive); in the assay with HOP-62 NSCLC, 23.4% (inactive) and 24.6% (inactive); in the assay on NCI-H460 lung it was 6.56% (active) and 7.99% (active); with HOP-92 NSCLC it was 43.9% (inactive) and 44.5% (inactive). Besides, the growth in the assay on NCI-H522 lung is 18.5% (inactive) and 53.8% (inactive); with A549/ATCC NSCLC, 12.9% (inactive) and 22.3% (inactive); with 786-0 renal, 38.1% (inactive) and 24.8% (inactive); in the assay on COLO 205 colon, 5.09% (active) and 26.8% (inactive).

For `COc1ccc2ccccc2c1/C=N/N1CCCCC1`, the growth is 97.2% (inactive) with NCI-H23 lung; 102% (inactive) with NCI-H226 lung; 105% (inactive) with NCI-H322M lung; 101% (inactive) with HOP-62 NSCLC; 109% (inactive) in the assay on NCI-H460 lung; 67.8% (inactive) in the assay on HOP-92 NSCLC. In addition, the growth with NCI-H522 lung was 86.9% (inactive); in the assay on A549/ATCC NSCLC, 95.7% (inactive); in the assay on 786-0 renal, 96.1% (inactive); in the assay on COLO 205 colon, 102% (inactive).

As for `CC(C)Oc1ccc2cc(-c3nn(CC4CCNCC4)c4ncnc(N)c34)ccc2c1`, the growth is 67.3% (inactive) and 42.6% (inactive) in the assay on NCI-H23 lung; 97.6% (inactive) and 63.7% (inactive) with NCI-H226 lung; 89.8% (inactive) and 53.9% (inactive) in the assay with NCI-H322M lung; 79.8% (inactive) and 53.2% (inactive) in the assay with HOP-62 NSCLC; 102% (inactive) and 15.8% (inactive) with NCI-H460 lung; 66.1% (inactive) and -1.47% (active) in the assay on HOP-92 NSCLC. The growth is 87.2% (inactive) and -28% (active) in the assay with NCI-H522 lung; 80.1% (inactive) and 16.9% (inactive) with A549/ATCC NSCLC; 89.3% (inactive) and -32.9% (active) in the assay with 786-0 renal; 74.4% (inactive) and -47.7% (active) with COLO 205 colon.

Regarding `COc1ccccc1/C=N\N=C(N/N=C/c1ccccc1OC)N/N=C/c1ccccc1OC`, the growth in the assay on NCI-H23 lung was 58% (inactive) and 27.5% (inactive); with NCI-H226 lung it was 85.7% (inactive) and 46.5% (inactive); in the assay with NCI-H322M lung, 56.5% (inactive) and 15.1% (inactive); in the assay with HOP-62 NSCLC it was 74.8% (inactive) and 26.9% (inactive); with NCI-H460 lung it was 46.3% (inactive) and 12.8% (inactive); in the assay with HOP-92 NSCLC it was 68.2% (inactive) and 15.3% (inactive). Also, the growth with NCI-H522 lung is 38.6% (inactive) and 17.3% (inactive); in the assay on A549/ATCC NSCLC, 61.1% (inactive) and 27.1% (inactive); in the assay on 786-0 renal, 74.4% (inactive) and 35.8% (inactive); in the assay with COLO 205 colon, 75.6% (inactive) and 34.6% (inactive).

Consider `COC(=O)[C@H]1CCCN1C(=O)C1CCCN1C(=O)[C@@H](Cc1ccccc1)NC(=S)Nc1cc(C(F)(F)F)cc(C(F)(F)F)c1` (some centres not stated), for which the growth with NCI-H23 lung was 108% (inactive) and 96.5% (inactive); in the assay on NCI-H226 lung, 105% (inactive) and 87.6% (inactive); in the assay with NCI-H322M lung it was 142% (inactive) and 88.4% (inactive); with HOP-62 NSCLC, 105% (inactive) and 97.9% (inactive); in the assay on NCI-H460 lung, 102% (inactive) and 94.5% (inactive); with HOP-92 NSCLC, 111% (inactive) and 84.9% (inactive). Further, the growth was 97.2% (inactive) and 71.4% (inactive) in the assay with A549/ATCC NSCLC; 105% (inactive) and 99.2% (inactive) in the assay on 786-0 renal; 121% (inactive) and 91.4% (inactive) with COLO 205 colon.

Consider `Clc1ccc(SSc2ccc(Cl)cc2)cc1`, for which the growth is 94.1% (inactive) and 85.5% (inactive) in the assay with NCI-H23 lung; 104% (inactive) and 79.5% (inactive) in the assay with NCI-H226 lung; 95.6% (inactive) and 108% (inactive) in the assay with NCI-H322M lung; 102% (inactive) and 98% (inactive) in the assay with HOP-62 NSCLC; 98.1% (inactive) and 79.5% (inactive) in the assay with NCI-H460 lung; 76% (inactive) and 74.2% (inactive) in the assay with HOP-92 NSCLC. Besides, the growth in the assay on NCI-H522 lung is 87.9% (inactive) and 81.8% (inactive); in the assay with A549/ATCC NSCLC it was 95.9% (inactive) and 46.9% (inactive); with 786-0 renal, 96.5% (inactive) and 66.8% (inactive); in the assay with COLO 205 colon, 99.6% (inactive) and 113% (inactive).

For `N#CC(C#N)=C/C=C/c1cccc([N+](=O)[O-])c1`, the growth in the assay on NCI-H23 lung was 19.4% (inactive) and -19.3% (active); in the assay on NCI-H226 lung, 21.8% (inactive) and -24.7% (active); in the assay with NCI-H322M lung, 59.9% (inactive) and 26.4% (inactive); with HOP-62 NSCLC it was -4.35% (active) and -23.7% (active); in the assay with NCI-H460 lung, -7.92% (active) and -72.3% (active); with HOP-92 NSCLC it was 23.3% (inactive). In addition, the growth in the assay with NCI-H522 lung is -55.5% (active) and -70.5% (active); with A549/ATCC NSCLC it was 34.1% (inactive) and 10.2% (inactive); in the assay on 786-0 renal it was 26.2% (inactive) and -22.1% (active); in the assay with COLO 205 colon, 1.24% (active) and -26.8% (active).

As for `CC1=CCC2CC1C2(C)C` (configuration not stated), the growth was 80.7% (inactive) and 93.5% (inactive) in the assay on NCI-H23 lung; 101% (inactive) and 97.7% (inactive) in the assay with NCI-H226 lung; 92.4% (inactive) and 94.8% (inactive) with NCI-H322M lung; 82.8% (inactive) and 68.9% (inactive) in the assay with HOP-62 NSCLC; 106% (inactive) and 102% (inactive) in the assay with NCI-H460 lung; 75.5% (inactive) and 121% (inactive) in the assay on HOP-92 NSCLC. The growth with NCI-H522 lung is 92.9% (inactive) and 39.9% (inactive); in the assay on A549/ATCC NSCLC, 94.3% (inactive) and 83.6% (inactive); with 786-0 renal it was 101% (inactive) and 98.6% (inactive); with COLO 205 colon it was 89.2% (inactive) and 103% (inactive).
